The target of test [1] is Guanine nucleotide-binding protein G(i) subunit alpha-1 (Homo sapiens) (UniProt P63096). Briefly: qHTS Assay for Inhibitors of RGS12 GoLoco Motif Activity (Green Fluorophore) (AID 879).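 Further: 0% = labeled peptide with Gαi1 and full inhibition = labeled peptide alone without protein; negative values mean loss of peptide binding seen as reduced polarization.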 An outline of the steps: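 Fluorescence polarization assay: 50 nM Gαi1 with 10 nM FITC-labeled RGS12 GoLoco peptide in 10 mM Tris pH 7.5, 150 mM NaCl, 0.1 mM GDP, 0.05% NP40, 10 min at room temperature with compound.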
Guanine nucleotide-binding protein G(i) subunit alpha-1 (Homo sapiens), sequence (P63096 whole entry, looked up): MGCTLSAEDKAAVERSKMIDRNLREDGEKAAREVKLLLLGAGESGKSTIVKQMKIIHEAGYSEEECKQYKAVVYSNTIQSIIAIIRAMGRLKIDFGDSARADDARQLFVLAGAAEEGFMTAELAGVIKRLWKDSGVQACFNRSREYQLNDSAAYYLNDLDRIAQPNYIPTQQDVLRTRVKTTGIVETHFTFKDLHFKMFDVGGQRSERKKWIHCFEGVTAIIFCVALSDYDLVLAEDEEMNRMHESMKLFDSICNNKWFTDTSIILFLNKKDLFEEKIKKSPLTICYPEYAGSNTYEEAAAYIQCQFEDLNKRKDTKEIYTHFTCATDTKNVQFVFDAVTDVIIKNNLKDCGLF
A general note: qHTS replaces the single test concentration by a dilution series.

For test [2], the target named is Cytochrome P450 3A4 (Homo sapiens) (UniProt P08684). Briefly: qHTS Assay for Inhibitors and Substrates of Cytochrome P450 3A4 (AID 884). Further: nearly all actives have a fitted effect of over 50% in size. Further: potency means the concentration at half of the fitted maximal effect. An outline of the steps: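 20 nM human CYP3A4 with 25 uM Luciferin-PPXE (at KM) in 200 mM KPO4, preincubated 10 min with compound; NADPH regeneration started a 60 min RT reaction. Luciferin detected by luminescence, normalized to 57 uM ketoconazole as full inhibition.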
Cytochrome P450 3A4 (Homo sapiens), sequence (P08684 whole entry, looked up): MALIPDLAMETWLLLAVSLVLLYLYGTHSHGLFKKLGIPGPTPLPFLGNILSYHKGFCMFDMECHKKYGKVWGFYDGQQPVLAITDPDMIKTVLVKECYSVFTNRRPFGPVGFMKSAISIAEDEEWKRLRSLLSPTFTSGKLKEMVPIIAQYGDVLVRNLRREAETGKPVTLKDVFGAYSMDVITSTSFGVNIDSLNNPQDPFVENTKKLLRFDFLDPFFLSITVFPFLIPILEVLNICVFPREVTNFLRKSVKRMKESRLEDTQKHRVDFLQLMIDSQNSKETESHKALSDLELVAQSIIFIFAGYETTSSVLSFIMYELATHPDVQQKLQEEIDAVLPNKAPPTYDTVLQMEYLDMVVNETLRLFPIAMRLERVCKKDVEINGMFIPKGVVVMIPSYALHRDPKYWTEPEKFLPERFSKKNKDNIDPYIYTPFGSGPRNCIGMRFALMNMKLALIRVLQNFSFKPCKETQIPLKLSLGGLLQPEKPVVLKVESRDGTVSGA

The target is the same in test [3]. Put plainly: qHTS Assay for Activators of Cytochrome P450 3A4 (AID 885). Further: nearly all actives have a fitted effect of over 65% in size. Further: potency means the concentration at half of the fitted maximal effect. An outline of the steps: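 Steps: enzyme/substrate mix dispensed; compound added, 10 min RT; NADPH regeneration solution added, 60 min RT; luciferin detection buffer stops reaction; 20 min later luminescence measured.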
The target in test [4] is Cytochrome P450 2C19 (Homo sapiens) (UniProt P33261). Briefly: qHTS Assay for Inhibitors and Substrates of Cytochrome P450 2C19 (AID 899). Further: nearly all actives have a fitted effect of over 60% in size. Further: potency means the concentration at half of the fitted maximal effect. An outline of the steps:
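Reactions contain 5nM enzyme, 10uM Luciferin-H EGE (KM) and 50mM KPO4; compound preincubates 10 min at 37C, NADPH regeneration starts turnover for 60 min. Luminescence after detection reagent gives activity.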

The nature of test [5]: Confirmation and Secondary Assay for Modulators of Hemoglobin Beta Chain Splicing at IVS2 654 locus (AID 910).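 Further: HeLa cells stably carrying EGFP split by mutant beta-globin IVS2-654 intron; per-well total GFP intensity by laser scanning cytometry after 2-day treatment; % of control where 0% means no effect.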 An outline of the steps: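 Readout: per-well total peak green fluorescence (488 nm ex, 500–520 nm em) from objects 5–250 µm, reflecting correct splicing of an EGFP-654 reporter. Compounds were applied for 2 days at 37 °C to overnight-plated HeLa EGFP-654 cells; controls were DMSO and 500 nM IVS2-654 PNA.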

The nature of test [6]: qHTS Assay for Identification of Small Molecule Agonists for Thrombopoietin (TPO) Signaling Pathway (AID 917). Further: potency means the concentration at half of the fitted maximal effect. An outline of the steps:
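We measured Glycoprotein IIb promoter–luciferase output in IL-3-starved Ba/F3 murine cells expressing the human TPO receptor after 24 hrs at 37 C with compounds and 26 pM TPO.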

Test [7] can be described thus: Confirmation and Secondary Assay for Modulators of Hemoglobin Beta Chain Splicing at IVS2 705 locus (AID 930).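 Further: HeLa cells stably expressing the EGFP-705 splicing reporter; GFP fluorescence per well restored by corrected splicing of the IVS2-705 intron in EGFP; series mostly up to about 46 µM; % of control where 0% means no effect.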 An outline of the steps:
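Fluorescence gain (488 nm laser, 500-520 nm PMT) reflects restored correct splicing of a mutant IVS2-705 intron inside EGFP in stably transfected HeLa cells after 2-day compound treatment.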

Test [8] concerns the target Muscarinic acetylcholine receptor M1 (Rattus norvegicus) (UniProt P08482). Briefly: qHTS Assay for Antagonists of Acetylcholine Muscarinic M1 Receptor: Measurement of IP-One Response (AID 944). Further: nearly all actives have a fitted effect of over 75% in size. An outline of the steps:
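CHO cells stably expressing rat M1, pretreated 10 min with compound, then stimulated 30 min with carbachol at EC80 (200 nM) in LiCl-containing buffer pH 7.4; IP1 accumulation read by HTRF competition (665/620 nm).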

Test [9] deals with Cytochrome P450 2C9 (Homo sapiens) (UniProt P11712). Put plainly: qHTS Assay for Inhibitors and Substrates of Cytochrome P450 2C9 (AID 883). Further: nearly all actives have a fitted effect of over 60% in size. Further: potency means the concentration at half of the fitted maximal effect. An outline of the steps:
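Turnover of Luciferin-H (100uM, KM) by 10nM human CYP2C9 was measured over 60 min at 37C with NADPH regeneration; inhibitors and some substrates reduce luminescence. Data normalized to sulphaphenazole 57uM.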

Test [10] addresses Muscarinic acetylcholine receptor M1 (Rattus norvegicus) (UniProt P08482). Put plainly: qHTS Assay for Antagonists of Acetylcholine Muscarinic M1 Receptor: Kinetic Measurement of Intracellular Calcium Response (AID 943). Further: series mostly up to about 35 µM; nearly all actives have a fitted effect of over 75% in size. An outline of the steps: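 CHO cells expressing rat M1 receptor, Fluo-4 loaded, preincubated 10 min with compound, then stimulated with EC80 carbachol (100 nM final). Kinetic calcium fluorescence over 4 min; response taken as peak over basal signal.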

The nature of test [11]: qHTS Assay for Identification of Small Molecule Antagonists for NFkB Signaling Pathway (AID 895; active means well fitted inhibition curve with a large enough effect in the signal ratio, with a control signal flat, not every such curve was filed as active; the % refers to the signal ratio; further: potency means the concentration at half of the fitted maximal effect). An outline of the steps:
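Beta-lactamase reporter read-out (460 and 530 nm emission ratio, 405 nm excitation, 2 hrs substrate loading RT) after 5 hr stimulation with 10 pM TNF alpha in compound-treated NFkB-bla ME-180 cells in low-serum medium.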

Test [12] concerns the target Cytochrome P450 2D6 (Homo sapiens) (UniProt P10635). Briefly: qHTS Assay for Inhibitors and Substrates of Cytochrome P450 2D6 (AID 891). Further: nearly all actives have a fitted effect of over 60% in size. Further: potency means the concentration at half of the fitted maximal effect. An outline of the steps: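 Human CYP2D6 (5 nM) with 30 uM Luciferin-ME EGE (at Km) in 100 mM KPO4, compound preincubated 10 min, then NADPH regeneration system for 60 min at room temperature. Luciferin read by luminescence; normalized to 1.43 uM quinidine.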

The nature of test [13]: qHTS Assay for Identification of Small Molecule Agonists for Hypoxia Response Element Signaling Pathway (AID 914; active means well fitted activation curve with a large enough effect in the signal ratio, with a control signal flat, not every such curve was filed as active; the % refers to the signal ratio; further: potency means the concentration at half of the fitted maximal effect; on activation: % of control where 0% means no effect). The conditions noted are these: ME-180 (cervical carcinoma) HRE-bla reporter, beta-lactamase ratio, CoCl2, 17 h; activation: stronger effect = higher value. An outline of the steps: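 A beta-lactamase reporter under hypoxia response element control in ME-180 cells served as the system. Compound titrations plus EC50 CoCl2 ran 17 h at 37 degrees Celsius; AC50 values were fitted from %Activity.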

Test [14] in a line: qHTS Assay for Identification of Small Molecule Antagonists for Thrombopoietin (TPO) Signaling Pathway (AID 918). Further: potency means the concentration at half of the fitted maximal effect; nearly all actives have a fitted effect of over 60% in size. The conditions noted are these: TPO-dependent cell signaling reporter, antagonist mode. An outline of the steps: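 Murine Ba/F3 cells expressing human TPO receptor and a Glycoprotein IIb promoter-luciferase reporter, IL-3-starved overnight, treated with compound plus TPO at EC50 (26 pM final). After 24 h at 37 C, luminescence read to detect inhibitors.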

The structures appear in SMILES notation. Several values for one entry are separate records, joined by “and”; a condition that tells them apart may be missing. Equal entries are not always repeated. Results filed as inconclusive are left out. A structure can be active in one record and inactive in another. Activity calls are given as the source filed them. Unless noted, the call rests on the fitted dose curve; in most records, active means well fitted curve in the direction sought with a large enough effect; inconclusive means small, poorly fitted or top-dose-only effect, or another doubt; inactive means no such curve, though single readings can be large; an effect the other way counts as inactive or inconclusive. Residues, ends and D or L forms follow the SMILES beside them. *: point of attachment. Cbz = O=C(OCc1ccccc1)*

Muscarinic acetylcholine receptor M1 (Rattus norvegicus), sequence (P08482 whole entry, looked up): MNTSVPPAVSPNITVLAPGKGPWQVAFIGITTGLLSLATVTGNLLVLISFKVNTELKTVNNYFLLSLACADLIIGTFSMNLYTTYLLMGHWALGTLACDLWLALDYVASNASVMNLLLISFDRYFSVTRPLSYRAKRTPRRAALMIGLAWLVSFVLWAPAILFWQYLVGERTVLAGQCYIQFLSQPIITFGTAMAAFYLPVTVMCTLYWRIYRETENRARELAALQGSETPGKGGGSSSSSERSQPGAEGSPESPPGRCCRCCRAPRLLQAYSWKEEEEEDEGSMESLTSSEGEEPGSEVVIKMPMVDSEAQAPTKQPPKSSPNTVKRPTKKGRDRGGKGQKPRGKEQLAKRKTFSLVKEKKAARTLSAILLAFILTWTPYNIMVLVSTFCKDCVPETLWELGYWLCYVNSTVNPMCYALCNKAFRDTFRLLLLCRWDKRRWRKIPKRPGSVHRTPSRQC
Cytochrome P450 2C19 (Homo sapiens), sequence (P33261 whole entry, looked up): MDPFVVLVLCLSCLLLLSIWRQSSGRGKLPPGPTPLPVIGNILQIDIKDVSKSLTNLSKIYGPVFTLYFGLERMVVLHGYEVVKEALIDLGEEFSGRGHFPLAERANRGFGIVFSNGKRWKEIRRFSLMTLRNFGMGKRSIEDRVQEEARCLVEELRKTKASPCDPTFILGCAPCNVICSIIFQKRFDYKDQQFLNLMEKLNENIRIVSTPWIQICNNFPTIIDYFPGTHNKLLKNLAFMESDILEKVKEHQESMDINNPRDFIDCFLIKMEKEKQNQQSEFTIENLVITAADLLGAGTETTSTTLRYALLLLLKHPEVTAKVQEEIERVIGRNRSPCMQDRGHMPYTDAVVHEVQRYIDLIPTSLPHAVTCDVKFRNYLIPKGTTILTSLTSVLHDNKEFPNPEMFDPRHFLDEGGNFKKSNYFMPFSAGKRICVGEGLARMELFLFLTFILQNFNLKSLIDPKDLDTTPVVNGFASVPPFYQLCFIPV
Cytochrome P450 2C9 (Homo sapiens), sequence (P11712 whole entry, looked up): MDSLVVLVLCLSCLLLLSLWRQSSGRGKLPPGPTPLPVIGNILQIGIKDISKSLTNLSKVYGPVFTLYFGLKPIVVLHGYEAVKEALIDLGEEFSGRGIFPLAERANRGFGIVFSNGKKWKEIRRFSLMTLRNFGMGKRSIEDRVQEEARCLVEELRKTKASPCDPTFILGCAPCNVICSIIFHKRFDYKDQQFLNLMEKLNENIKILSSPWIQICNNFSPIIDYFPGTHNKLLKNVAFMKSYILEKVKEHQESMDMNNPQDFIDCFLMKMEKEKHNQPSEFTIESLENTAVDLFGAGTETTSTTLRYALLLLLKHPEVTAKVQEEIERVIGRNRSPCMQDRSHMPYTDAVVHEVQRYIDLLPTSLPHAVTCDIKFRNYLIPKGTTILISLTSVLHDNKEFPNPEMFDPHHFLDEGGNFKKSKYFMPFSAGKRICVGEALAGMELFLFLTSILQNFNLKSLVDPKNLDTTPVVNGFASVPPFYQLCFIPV
Cytochrome P450 2D6 (Homo sapiens), sequence (P10635 whole entry, looked up): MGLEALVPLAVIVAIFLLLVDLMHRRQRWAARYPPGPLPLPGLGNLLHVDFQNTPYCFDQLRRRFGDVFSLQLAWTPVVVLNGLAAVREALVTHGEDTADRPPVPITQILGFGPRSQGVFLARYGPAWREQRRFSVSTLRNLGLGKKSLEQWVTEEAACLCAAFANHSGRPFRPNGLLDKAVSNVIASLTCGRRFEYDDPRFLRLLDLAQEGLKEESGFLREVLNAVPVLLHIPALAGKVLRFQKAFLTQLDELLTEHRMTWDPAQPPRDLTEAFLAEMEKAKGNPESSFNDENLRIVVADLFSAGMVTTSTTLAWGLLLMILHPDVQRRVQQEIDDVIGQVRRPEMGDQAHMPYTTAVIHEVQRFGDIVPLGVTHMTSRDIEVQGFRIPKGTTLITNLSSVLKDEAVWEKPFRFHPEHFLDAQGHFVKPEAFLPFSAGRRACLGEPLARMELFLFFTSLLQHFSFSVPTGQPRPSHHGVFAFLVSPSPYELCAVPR

As to `N=C(N)SCCN`, the Potency entry in test [1], in test [3], in test [4], in test [5], in [6] and in test [8] was “inactive” each time. For the same compound, the Potency in [2] was 3.16 µM (active). For the same compound, the outcome in [7] was inactive.

Regarding `CC(=O)N[C@@H](Cc1c[nH]c2ccccc12)C(=O)OCc1cc(C(F)(F)F)cc(C(F)(F)F)c1`, the Potency entry in test [1], in test [10] and in test [8] was “inactive” in each case. The Potency in test [9] was 12.6 µM (active); in test [4] it was 7.94 µM (active).

For the compound `O=C(O)C1=CCNCC1`, the Potency result in test [1], in test [2], in test [11], in [5], in [6] and in [10] was “inactive” in each case. Also, the Potency entry in test [8] was “inactive”. Also, the compound was classed as inactive in test [7].

Take `CCCCOC(=O)NS(=O)(=O)c1sc(CC(C)C)cc1-c1ccc(Cn2c(CC)nc3c(C)cc(C)nc32)cc1`: the Potency entry in test [1], in [3] and in test [8] was “inactive” in each case. In addition, the Potency in test [2] is 3.16 µM (active).

As for `Cc1ccc([N+](=O)[O-])cc1S(=O)(=O)N(C)C`, the Potency result in test [1], in test [2], in [3], in test [6], in test [10] and in test [8] was “inactive” each time.

For `NCCCCN`, the Potency entry in test [1], in test [2], in test [5], in test [6], in test [10] and in test [8] was “inactive” each time. Besides, in [7], the compound was called inactive.

Regarding `c1ccc(CN2CCC3(CCCc4ccccc43)CC2)cc1`, the Potency entry in test [1], in test [2] and in [6] was “inactive” in each case. Also, the Potency in test [3] is 25.1 µM (active); in test [12], 0.251 µM (active).

Turning to `N#C/C(=C\c1ccc(O)c(O)c1)C(=O)NCCc1ccccc1`, the Potency result in [1], in test [3] and in [10] was “inactive” each time. For the same compound, the Potency in [2] is 3.98 µM (active).

In the case of `Cn1c(=O)c2[nH]c(C3CCCC3)nc2n(C)c1=O`, the Potency result in test [1], in test [3], in test [5], in test [6], in test [10] and in test [8] was “inactive” throughout. The Potency in [2] is 39.8 µM (active). Moreover, in test [13], the activation is -4.29% (inactive). Also, the compound was classed as inactive in [7].

Regarding `COc1ccccc1N1CCN(CCCCNC(=O)c2ccc3ccccc3c2)CC1`, the Potency result in test [1] and in test [3] was “inactive” in each case. For the same compound, the Potency in test [12] was 3.16 µM (active) and 3.98 µM (active).

With `O=C1NC(=O)c2cc(Nc3ccccc3)c(Nc3ccccc3)cc21`, the Potency entry in test [1], in [3] and in test [8] was “inactive” in each case. In addition, the Potency is 1.58 µM (active) in test [2] and 10 µM (active) in test [11].

Take `c1ccc2c(c1)CC(N1CCN(c3cccc4c3OCCO4)CC1)C2`: the Potency entry in test [1], in test [2] and in test [6] was “inactive” each time. The Potency in test [3] was 25.1 µM (active).

Turning to `N=C(N)SCCc1cnc[nH]1`, the Potency result in test [1], in test [3], in test [10] and in test [8] was “inactive” throughout. Also, the Potency in [12] was 6.31 µM (active); in test [14], 0.794 µM (active).

For `O=C1Cc2c([nH]c3ccc(Br)cc23)-c2ccccc2N1`, the Potency result in [1], in test [3], in test [4] and in test [10] was “inactive” throughout. Besides, the Potency entry in test [12] is “inactive and 398 nM (active)”; in test [6] it was 0.158 µM (active).

Regarding `CC(C)(CO)Cc1cc(C(C)(C)C)c(O)c(C(C)(C)C)c1`, the Potency result in test [1], in test [3], in test [12], in test [6], in test [10] and in test [8] was “inactive” throughout. The Potency was 2.51 µM (active) in test [2] and 12.6 µM (active) in test [13].

As for `O=C(O)Cc1c[nH]c2ccc(O)cc12`, the Potency result in test [1], in [9], in test [6], in [10] and in [8] was “inactive” in each case.

`CCSC(=N)N`: the Potency entry in test [1], in test [3], in test [11], in [5], in test [6] and in test [10] was “inactive” each time. In addition, the Potency result in test [8] was “inactive”. Also, the Potency in test [12] was 3.98 µM (active). For the same compound, the result in [7] was inactive.

With `Nc1ccc(-c2nc3ccc(-c4nc5ccc(N)cc5[nH]4)cc3[nH]2)cc1`, the Potency result in test [1], in [3], in [6] and in [8] was “inactive” each time. Moreover, the Potency in test [2] was 0.0631 µM (active); in test [11], 1.12 µM (active).

Turning to `C=CC[C@H](N)C(=O)O`, the Potency entry in [1], in test [2], in [11], in [10] and in [8] was “inactive” in each case.

As for `Cn1cc(C(=O)OCC2CCN(CCNS(C)(=O)=O)CC2)c2ccccc21`, the Potency result in test [1], in test [9], in [12], in [4], in test [6] and in test [8] was “inactive” throughout. In addition, the activation in [13] is 26.2% (inactive).

For the compound `CC(C)[C@H](NC(=O)OCc1ccccc1)C(=O)N[C@H](C=O)Cc1ccccc1` (Cbz-Val-Phe-aldehyde), the Potency result in [1], in [3], in [6] and in test [10] was “inactive” each time. The Potency in [2] is 6.31 µM (active).

With `N#Cc1cc2nc(O)c(O)nc2cc1[N+](=O)[O-]`, the Potency entry in test [1], in [9], in [11], in test [6], in test [10] and in test [8] was “inactive” each time.

In the case of `CCCCCCCCCCC/C=C\C(C)(C)/C=C\CCCC(=O)O`, the Potency entry in test [1], in test [2], in test [6], in test [10] and in [8] was “inactive” throughout.

Turning to `COc1cc(N)c(Cl)cc1C(=O)OCCN1CCCCC1`, the Potency result in [1], in test [3], in [11] and in test [6] was “inactive” throughout. The Potency in [2] was 15.8 µM (active).

As to `CCN1C(=O)C=CC1=O`, the Potency in [14] was 1.58 µM (active).

As for `O=C(N[C@@H](Cc1ccccc1)C(=O)CCl)OCc1ccccc1`, in [14], the Potency was 2.51 µM (active).

`O=C(O)/C(=C/c1c(C(=O)O)[nH]c2cc(Cl)cc(Cl)c12)c1ccccc1`: the Potency result in [1], in [11], in [6], in [10] and in [8] was “inactive” each time.

As for `O=C(O)C1=CCCN(CCON=C(c2ccccc2)c2ccccc2)C1`, the Potency result in test [1], in [11], in [6] and in test [8] was “inactive” each time.

With `O=C(O)C1CCNCC1`, the Potency entry in [1], in test [11], in test [6] and in test [8] was “inactive” throughout.

Take `O=c1ccc2c(OCCCCc3ccccc3)c3ccoc3cc2o1`: the Potency result in test [1] and in test [6] was “inactive” throughout.

With `CC(C)NC[C@H](O)COc1ccc(CC(N)=O)cc1`, the Potency result in test [1], in test [5] and in test [6] was “inactive” throughout. In addition, the result in test [7] was inactive.

(Values after PubChem BioAssay (NCATS).)
